Cardiac RTF inh – cardiac RTF calcium sensitivity inhibitors, primary screen, biochemical, IANBD-TnC fluorescence, EC70 calcium; Troponin I, cardiac muscle (Homo sapiens) + Troponin T, cardiac muscle (Homo sapiens) + …; IANBD-labeled cardiac RTF, Ca2+ fluorescence; inhibition, % at 7.15 µM; 0.12% of 340,000 active; AID 493244, 2011;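 active = inhibition above the mean inhibition of all tested compounds plus 3 SD, cut at about 17% in these data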;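 also: assay run at fixed EC70 calcium of 1.6 mM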
LANA DNA inh – inhibitors of KSHV C-LANA binding to DNA, primary screen, biochemical, fluorescence polarization, FAM-LBS DNA, MBP-C-LANA, single point; Kaposi's sarcoma herpesvirus LANA C-terminal domain (residues 932-1162) DNA binding; inhibition, % at 9 µM; 0.078% of 340,000 active; AID 504423, 2011;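 active = highest replicate inhibition at or above 60% at 9 µM, even if other replicates fall short; inactive = all replicates below 60% inhibition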
E coli Lon inh – inhibitors of E. coli Lon protease, primary screen, biochemical, fluorescence polarization; P0A9M0; AID 602123, 2011; inhibition, % at 7.94 µM; 0.42% of 360,000 active; purified E. coli Lon protease; in the data active = inhibition above about 13%, passing the limit was not always enough
RTF Ca sens act – cardiac RTF calcium sensitivity activators, primary screen, biochemical, IANBD-TnC fluorescence, EC20 calcium; Troponin I, cardiac muscle (Homo sapiens) + Troponin T, cardiac muscle (Homo sapiens) + …; IANBD-labeled TnC RTF fluorescence at EC20 calcium; 0% EC20 calcium, 100% full calcium; 0.24% of 340,000 active; activation, % at 7.2 µM; AID 493008, 2010;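 active = activation above the mean over all tested compounds plus 3 SD, cut at about 30% in these data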;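 also: rise in fluorescence read as greater calcium sensitivity of cardiac thin filaments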
Keap1-Nrf2 PPI – Keap1-Nrf2 protein-protein interaction inhibitors, primary screen, biochemical, fluorescence polarization, single point; Kelch-like ECH-associated protein 1 (Homo sapiens), Q14145; Keap1 Kelch-Nrf2 peptide fluorescence polarization, 1536-well; inhibition, % at 9.4 µM; 0.15% of 340,000 active; in the data active = inhibition above about 12%;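 also: human Keap1 Kelch domain with fluorescein labeled Nrf2 9mer peptide probe; higher means more block of Keap1 binding to Nrf2 peptide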
Target sequence (Q14145 whole entry, looked up, the tested form may be a part): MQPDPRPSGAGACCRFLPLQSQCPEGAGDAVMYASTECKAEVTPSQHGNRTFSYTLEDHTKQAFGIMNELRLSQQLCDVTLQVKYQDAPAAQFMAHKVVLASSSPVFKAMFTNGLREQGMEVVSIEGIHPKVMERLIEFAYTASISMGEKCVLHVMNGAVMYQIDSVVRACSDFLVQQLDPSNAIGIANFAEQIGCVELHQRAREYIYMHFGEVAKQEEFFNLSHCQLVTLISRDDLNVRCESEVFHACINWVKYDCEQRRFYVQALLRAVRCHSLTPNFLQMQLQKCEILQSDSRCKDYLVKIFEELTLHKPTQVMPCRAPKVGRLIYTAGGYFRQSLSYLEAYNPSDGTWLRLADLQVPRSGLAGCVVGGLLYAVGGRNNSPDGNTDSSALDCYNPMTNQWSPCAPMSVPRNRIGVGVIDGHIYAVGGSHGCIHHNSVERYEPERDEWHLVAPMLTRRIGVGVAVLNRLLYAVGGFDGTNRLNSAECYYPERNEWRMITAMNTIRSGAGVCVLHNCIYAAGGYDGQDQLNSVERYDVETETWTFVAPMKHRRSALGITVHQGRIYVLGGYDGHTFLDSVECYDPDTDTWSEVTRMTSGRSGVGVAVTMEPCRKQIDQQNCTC
eLon confirm – E. coli Lon protease inhibitor retest, confirmation, biochemical, fluorescence polarization. purified E. coli Lon. inhibition, % at 7.94 µM. 31% of 1,400 active. shares compounds with E coli Lon inh; in the data active = inhibition above about 16%
Large screens that a line does not name were inactive (follow-up assays come after a bar, where shown). In the library only some 0.82% were active in any assay of this set; here they are far more common.

Cc1ccc(C2C(C(=O)c3cccs3)=C(O)C(=O)N2c2nnc(C)s2)cc1 (stereo unspecified)	E coli Lon inh 29 | eLon confirm 61
OCCN1CCN(CC(O)COCCOc2ccc(Br)cc2)CC1 (stereo unspecified)	E coli Lon inh 69 | eLon confirm inactive
Cc1ccc(NC(=O)C(=O)Nc2ccc(C)cn2)nc1	none
CC(=O)c1ccc2noc(-c3ccc(F)cc3)c2c1	E coli Lon inh 16 | eLon confirm 58
O=C1C2ON(c3ccccc3)C(c3ccccn3)C2C(=O)N1c1ccc(Br)cc1 (stereo unspecified)	E coli Lon inh 15 | eLon confirm inactive
O=C(CCc1nc2ccccc2[nH]1)Nc1ccccc1F	E coli Lon inh 14 | eLon confirm inactive
CCOC(=O)CSc1nc2cc(C)ccc2cc1C#N	E coli Lon inh 26.9 | eLon confirm inactive
Cc1sc2ncn(CC(=O)NCC(=O)N3CCN(c4ccccc4F)CC3)c(=O)c2c1C	E coli Lon inh 19 | eLon confirm inactive
CCCCn1nnnc1C(c1ccccc1)N1CCN(CCN2CCOCC2)CC1 (stereo unspecified)	E coli Lon inh 15 (no result: Cardiac RTF inh, LANA DNA inh, RTF Ca sens act, Keap1-Nrf2 PPI) | eLon confirm inactive
Cc1ccc(-c2nnc(N3CCN(C(=O)Cn4c(=O)n(C)c5ccccc54)CC3)c3ccccc23)cc1	E coli Lon inh 24 | eLon confirm inactive
COc1cc(C(=O)OCC(=O)N2CCOCC2)c([N+](=O)[O-])cc1OC	E coli Lon inh 18 | eLon confirm inactive
O=C(Nc1cccc(Cl)c1Cl)c1csc([C@@H]2O[C@H](CO)[C@H](O)[C@H](O)[C@H]2O)n1	E coli Lon inh 14.8 (no result: Cardiac RTF inh, LANA DNA inh, RTF Ca sens act, Keap1-Nrf2 PPI) | eLon confirm inactive
O=C(O)CN1C(=O)/C(=C/c2ccc(N3CCCCC3)o2)SC1=S	none
CCNC(=O)c1c(C)nc2ccccn12	E coli Lon inh 16 | eLon confirm inactive
CC(C)(CC(=O)c1ccccc1)CC(=O)c1ccccc1	none
CCOC(=O)C(=C1Nc2ccccc2N1)n1c(-c2ccco2)nc2ccccc21	E coli Lon inh 41 (no result: Cardiac RTF inh, LANA DNA inh, RTF Ca sens act, Keap1-Nrf2 PPI) | eLon confirm 20
Nc1ccc2cc3[nH]c4cc(N)ccc4c3nc2c1	LANA DNA inh 164.5, E coli Lon inh active, RTF Ca sens act active, Keap1-Nrf2 PPI 161.3 | eLon confirm 146.1
CC1=C(C(=O)N2CCCCCC2)CC(CC(=O)NCCN2CCOCC2)C(=O)N1CCC1=CCCCC1 (stereo unspecified)	none (no result: Cardiac RTF inh, LANA DNA inh, RTF Ca sens act, Keap1-Nrf2 PPI)
Nc1[nH]c(C(=O)c2ccccc2)c(-c2ccc(Cl)cc2)c1C(=O)NCc1ccccc1	none (no result: Cardiac RTF inh, LANA DNA inh, RTF Ca sens act, Keap1-Nrf2 PPI)
CCCCCCc1cc2cc(S(=O)(=O)c3ccc(F)c(Cl)c3)c(=O)oc2cc1O	E coli Lon inh 84 | eLon confirm inactive
O=C(c1c(O)c2ccccc2oc1=O)C1CCC1	none
O=c1oc2ccccc2cc1-c1nc(-c2cccs2)cs1	E coli Lon inh 39 | eLon confirm 45
COCCN(CCOC)Cc1cc(=O)oc2cc(C)ccc12	none (no result: Cardiac RTF inh, LANA DNA inh, RTF Ca sens act, Keap1-Nrf2 PPI)
CCCCN(C=O)c1c(CC)nc2c(OCc3cccc(Cl)c3)cccn12	none (no result: Cardiac RTF inh, LANA DNA inh, RTF Ca sens act, Keap1-Nrf2 PPI)
O=C1NC[C@H](CCCCN2C[C@H](Cc3ccccc3)N(CCC3CCCCC3)C(=O)C2=O)N(CCc2ccccc2)C1=O	none (no result: Cardiac RTF inh, LANA DNA inh, RTF Ca sens act, Keap1-Nrf2 PPI)
Cc1cc(C(=O)NCCN2CCCCC2C)n(-c2ccccc2)n1 (stereo unspecified)	none
CCOC(=O)C1=C(COC(=O)c2ccc3ccccc3c2O)NC(=O)NC1C (stereo unspecified)	E coli Lon inh 49, RTF Ca sens act 35 | eLon confirm inactive
N#Cc1c(NCc2ccccc2)ccnc1NCc1cccnc1	E coli Lon inh 17 | eLon confirm inactive
Cn1c(NCc2ccccc2F)nc2cc(-c3cccc(C(F)(F)F)c3)sc2c1=O	none (no result: Cardiac RTF inh, LANA DNA inh, RTF Ca sens act, Keap1-Nrf2 PPI)
Cc1nc(Nc2ccc(Cl)cc2)c(C#N)c(=O)[nH]1	E coli Lon inh 19 | eLon confirm inactive
CC(=O)Nc1cc(-c2ccccc2N(C)C)cn2c(-c3cccc(C(F)(F)F)c3)cnc12	E coli Lon inh active (no result: Cardiac RTF inh, LANA DNA inh, RTF Ca sens act, Keap1-Nrf2 PPI) | eLon confirm inactive
CCCCN1C(=O)C(=O)N(CC(=O)N2CCc3ccccc32)C1=O	E coli Lon inh 17 | eLon confirm inactive
COc1ccc(CN(C)C[C@@H]2OCc3cnnn3CCCC(=O)N([C@@H](C)CO)C[C@H]2C)cc1	none (no result: Cardiac RTF inh, LANA DNA inh, RTF Ca sens act, Keap1-Nrf2 PPI)
CC(=O)Nc1ccc(NC(=O)C(C)OC(=O)c2ccc(S(=O)(=O)N3CCCCC3)cc2)cc1 (stereo unspecified)	E coli Lon inh 67 | eLon confirm inactive
Cc1ccc(S(=O)(=O)N2CCn3cccc3C2C)cc1 (stereo unspecified)	E coli Lon inh 20.6 | eLon confirm inactive
CN(C)/C=C1\C=C2C(=O)c3ccccc3N2C1=O	LANA DNA inh active, E coli Lon inh 93.3, RTF Ca sens act active, Keap1-Nrf2 PPI active | eLon confirm inactive
COCCNC(=O)C1(C)CCCN(Cc2ccc(Oc3ccccc3)cc2)C1 (stereo unspecified)	none (no result: Cardiac RTF inh, LANA DNA inh, RTF Ca sens act, Keap1-Nrf2 PPI)
CC(C)n1c(S(=O)(=O)O)nc2ccccc21	E coli Lon inh 14 | eLon confirm inactive
N#CCC(=O)N/N=C/c1ccc(OC2CSC2)cc1	E coli Lon inh 25 | eLon confirm inactive
CC(=O)c1ccc2noc(-c3ccc(Cl)cc3)c2c1	none
O=C(Nc1cccc2ccccc12)c1csc([C@@H]2O[C@H](CO)[C@@H](O)[C@H]2O)n1	none (no result: Cardiac RTF inh, LANA DNA inh, RTF Ca sens act, Keap1-Nrf2 PPI)
O=S(=O)(c1ccccc1)N1CCN(Cc2ccccc2)c2ccccc21	E coli Lon inh 34 | eLon confirm inactive
COC(=O)[C@]12CCCCC=C1N(Cc1ccccc1)C(=O)[C@H](CC(=O)N1CCC(c3ccccc3)CC1)C2	none (no result: Cardiac RTF inh, LANA DNA inh, RTF Ca sens act, Keap1-Nrf2 PPI)
CCCOc1ccc(/C=C/C(=O)Nc2ccc([N+](=O)[O-])cc2)cc1	E coli Lon inh 19 | eLon confirm inactive
N#Cc1c(F)cccc1NCc1cccnc1	none
CCOc1ccccc1C(=O)NCCCCNC(=O)c1ccccc1OCC	none
CC(=O)N1CC=C2C(C#N)=C(N)C(C#N)(C#N)C(CCc3ccccc3)C2C1 (stereo unspecified)	none
O=c1oc2cc(O)c(Cl)cc2c2ccccc12	none
CCc1ccc(-n2c(=S)sc3c(=O)[nH]c(SCC(=O)NC4CCCCC4)nc32)cc1	none (no result: Cardiac RTF inh, LANA DNA inh, RTF Ca sens act, Keap1-Nrf2 PPI)
O=C1c2ccccc2C(O)N1Cc1ccc2c(c1)OCO2 (stereo unspecified)	E coli Lon inh 15 | eLon confirm inactive
N#Cc1c(N)sc(=S)c2c1CCCCC2	E coli Lon inh 20.3 | eLon confirm inactive
